# In the library only some 12% were active in any assay of this set; here they are far more common.
# SARS PLP yeast: qHTS of Yeast-based Assay for SARS-CoV PLP | AID 485353, 2010 | Potency, µM (highest dose often 32.9 µM), most hits filed as activators | actives 0.19% (n = 330,000) | S. cerevisiae expressing SARS-CoV PLpro, growth rescue; calls by dose curve; note: nearly all actives have a fitted effect of over 55% in size
# AMA1 RON2 block: qHTS for Inhibitors of AMA1-RON; Towards Development of Antimalarial Drug Lead: Primary Screen. Potency, µM (titrated, usually from 58.2 µM), most hits filed as inhibitors. actives 0.2% (n = 360,000). AlphaScreen AMA1-biotinylated RON2 peptide binding. Plasmodium falciparum AMA1 (3D7) - RON2 peptide interaction; note: nearly all actives have a fitted effect of over 45% in size
#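 AMA1 (3D7) with his tag at 25 nM final met compounds first, then biotinylated RON2 peptide at 25 nM; detection used donor plus acceptor beads, 10 µg/mL apiece, read by AlphaScreen after 30 min at room temperature.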
# Pf growth 48h: Primary qHTS for delayed death inhibitors of the malarial parasite plastid, 48 hour incubation | P. falciparum luciferase growth in erythrocytes, 48 h | Potency, µM (doses to about 28.7 µM), most hits filed as inhibitors | actives 5.9% (n = 310,000)
#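 Luciferase-expressing P. falciparum in infected erythrocytes (2% hematocrit, 0.1% parasitemia final) in RPMI 1640/0.5% Albumax were exposed to compound for 48 hours at 37 C, 5% CO2; growth read as luminescence.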
# NS1 inh: qHTS Assay for Inhibitors of Influenza NS1 Protein Function. AID 2326, 2010. actives 0.4% (n = 270,000). Potency, µM (series often up to 46.1 µM); calls by dose curve; note: actives are rising curves; nearly all actives have a fitted effect of over 50% in size
#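 Growth recovery, yeast-based: influenza A NS1 expressed in S. cerevisiae causes slow growth, and suppressors are detected by OD600. The parent strain without NS1 is used as positive control.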
# HCV inh: qHTS Assay for Inhibitors of Hepatitis C Virus (HCV); Potency, µM (highest dose often 41.8 µM), most hits filed as inhibitors; actives 3.4% (n = 340,000); Huh7.5.1 HCVcc-Cre infection, luciferase reporter, 44 h
#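 After 44 h co-culture of compound, cells and HCVcc-Cre (~0.5 moi), substrate is added for 15 min at room temperature and luciferase measured over 15 sec. Cells were seeded at 1,000/well and pre-cultured 4 h.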
# Pf growth 96h: Primary qHTS for delayed death inhibitors of the malarial parasite plastid, 96 hour incubation | P. falciparum luciferase reporter growth, 96 h | actives 6.9% (n = 320,000) | Potency, µM (titrated, usually from 28.7 µM), hits mostly inhibitors
#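 Two-generation exposure (96 h) targets delayed-death phenotype. Reporter parasites carrying integrated firefly luciferase, in red cells at 2% hematocrit and 0.05% parasitemia final, kept at 37 C, 5% CO2; luminescence loss indicates inhibition.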
# Numbers stand for hits; 0 = inactive; ? = inconclusive; - = no result given; [ ] = another dose, or the depositor's remark. Unless noted, calls come from the whole dose curve; as a rule, active = well fitted curve in the direction sought with a large enough effect; inconclusive = small, poorly fitted or top-dose-only effect, or another doubt; inactive = no such curve, though single readings can be large; an effect the other way counts as inactive or inconclusive.
SMILES,SARS PLP yeast,AMA1 RON2 block,Pf growth 48h,NS1 inh,HCV inh,Pf growth 96h
O=C(O)Cc1cn(Cc2ccc(F)cc2)c2ccccc12,0,0,0,-,0,0
CN(CC(=O)Nc1ccc(F)c(F)c1F)C(=O)C1CCCC1,0,0,0,-,0,?
CCCc1cc(=O)oc2c(C)c(OCC(=O)Nc3ccc(CN4CCOCC4)cc3)ccc12,0,0,?,0,?,4.1µM
Cc1c(CCOC(=O)C23CC4CC(CC(C4)C2)C3)sc[n+]1Cc1ccccc1,0,0,3.3µM,0,0,0
Cc1cc(C)c[n+](CC(=O)c2ccc(C)c([N+](=O)[O-])c2)c1,0,0,0,?,0,?
CC(=O)Nc1ccc(-c2cc(-c3ccccc3)nc(-c3ccccc3)n2)cc1,0,0[2.32 µM],?,0,0,1.3µM
CCS(=O)(=O)N1CCN(S(=O)(=O)c2ccc(Cl)s2)CC1,0,0,0,0,0,0
CCOC(=O)N1CCC(NC(=O)c2cc(S(=O)(=O)N3CCCC3)cn2C)CC1,0,0,7.38µM,0,0,0.415µM
COc1ccc(Br)c(Cn2c(C)c(C(=O)NCCC#N)sc2=O)c1,-,0,-,-,-,-
Cc1ccc(NS(=O)(=O)c2ccc(C(=O)N3CCCCCCC3)cc2)cc1,0,0,?,0,0,2.08µM
Cc1c(Cl)cccc1NC(=O)CSc1nncn1-c1cccnc1,0,0,0,0,0,?
O=C(/C=C/c1ccc(S(=O)(=O)N2CCOCC2)cc1)N1CCN(c2ccc(F)cc2)CC1,0,0,7.38µM,0,0,?
O=C(NCCCN1CCOCC1)C(=O)N/N=C/c1c(Cl)cccc1Cl,0,0,0,0,0,0
CSc1ncnc2ncn(C)c12,-,?,-,-,0,-
COc1cscc1C(N)=O,0,0,0,0,0,?
CC12CN(NC(=O)c3ccccc3F)C3(C#N)CC1CCC23C (stereo unspecified),0,0,0[5.75 µM],-,0,?
CCOC(=O)Nc1ccc2nc3n(c(=O)c2c1)CCCCC3,0,0,0,-,0,0
O=c1c2ccccc2c(C=NC2CCN(Cc3ccccc3)CC2)c(O)n1Cc1ccc2c(c1)OCO2,0,-,4.7µM,-,-,?
CCN(CC)C(=O)Cn1cc(SCC(=O)NC2CCCCC2)c2ccccc21,-,0,-,-,-,-
CCN(C(=O)c1cc2c(=O)[nH]c3ccc(C)cc3c2s1)c1ccc(F)cc1,0,0,?,0,?,?
CCOCC(=O)Nc1cc(Cl)ccc1C,0,0,0,0,0,0
COC(=O)c1ccc(CSCc2ccc(C#N)cc2)cc1,0,-,0,0,-,0
Cc1ccc(-n2c(SCC(=O)N3CCOCC3)nc(O)cc2=O)cc1,0,0,0,?,0,?
O=C(Cc1cccc(NC(=O)C2CCCN(C(=O)C3CCC3)C2)c1)Nc1cccc(C(=O)N2CCCC2)c1 (stereo unspecified),0,0,?,-,?,2.33µM
Cc1ccc(C)c(NC(=O)COc2coc(CN3CCc4ccccc4C3)cc2=O)c1,0,0,0,-,?,?
O=C(O)COc1cccc(/C=C2/SC(=S)N(Cc3ccccc3)C2=O)c1,0,0,0,0,0,?
Cc1[nH]ccc2c1[nH]c1cc(=O)ccc12,0,0,13µM,0,0,10µM
CN(C)S(=O)(=O)c1cc(NC(=O)CSc2nn(-c3ccc(Cl)cc3)c(=S)s2)ccc1Cl,?,0,?,?,6.3µM,?
COc1ccc(-n2nc(C(=O)NCC(=O)Nc3cc(C)ccc3OC)c3ccccc3c2=O)c(OC)c1,0,0,12µM,0,0,?
O=C(COc1ccccc1Cl)Nc1ccc(CN2CCOCC2)cc1,0,0,0,0,13µM,0
